Assay results reported in PubChem BioAssay AID1159580 (chemical genetic matrix, 2015).
“And” between values parts separate entries of the source, which are not always exact repeats. Identical values can stand only once. Out of some 5,500 compounds screened, about 2,000 (36%) were called active. Not shown: some 18% with an inconclusive outcome. Cut-off read from the data, not from the text of the source: active = normalized growth mostly below about 0.91 (no sharp cut-off); inconclusive = no clear call, values can overlap the other calls; inactive = mostly above about 0.92. The list shows a part of the results.

Test: chemical genetic growth profiling, strain panel (AID 1159580);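 note: tested at 20 µM; growth read once vehicle control cultures reached saturation at 30 °C; 1 = growth at the plate median or of vehicle wells; lower values mean less growth of the strain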
Settings: growth OD

Measured: normalized growth

Nc1ccc(S(=O)(=O)Nc2ccnn2-c2ccccc2)cc1
inactive: S. cerevisiae deletion strains, locus YJR075W, strain HOC1, hits give low values 1.02 and 1.03 | S. cerevisiae deletion strains, locus YKL009W, strain mrt4, hits give low values 0.976 | S. cerevisiae deletion strains, locus YKL068W, hits give low values 1 | S. cerevisiae deletion strains, locus YKL085W, strain MDH1 (second series), hits give low values 0.999 | S. cerevisiae deletion strains, locus YKL085W, strain MDH1, hits give low values 0.999 | S. cerevisiae deletion strains, locus YKL160W, strain elf1, hits give low values 0.989 | S. cerevisiae deletion strains, locus YKL190W, strain CNB1, hits give low values 1.01 | S. cerevisiae deletion strains, locus YKR001C, strain vps1, hits give low values 0.992 | S. cerevisiae deletion strains, locus YKR026C, strain gcn3, hits give low values 0.965 | S. cerevisiae deletion strains, locus YKR091W, strain srl3, hits give low values 0.997 | S. cerevisiae deletion strains, locus YLL001W, strain dnm1, hits give low values 0.979 | S. cerevisiae deletion strains, locus YLL026W, hits give low values 0.997 | S. cerevisiae deletion strains, locus YLL041C, strain sdh2, hits give low values 0.986 | S. cerevisiae deletion strains, locus YLR027C, strain aat2, hits give low values 0.985 | S. cerevisiae deletion strains, locus YLR039C, strain RIC1, hits give low values 0.982 | S. cerevisiae deletion strains, locus YLR058C, strain SHM2, hits give low values 1.01 | S. cerevisiae deletion strains, locus YLR102C, strain apc9, hits give low values 0.99 | S. cerevisiae deletion strains, locus YLR113W, strain HOG1, hits give low values 0.998 | S. cerevisiae deletion strains, locus YLR221C, strain rsa3, hits give low values 0.986 | S. cerevisiae deletion strains, locus YLR258W, strain gsy2, hits give low values 0.998 | S. cerevisiae deletion strains, locus YLR262C, strain YPT6 (second series), hits give low values 0.885 | S. cerevisiae deletion strains, locus YLR262C, strain YPT6, hits give low values 0.993 | S. cerevisiae deletion strains, locus YLR268W, strain sec22, hits give low values 0.998 | S. cerevisiae deletion strains, locus YLR320W, strain mms22, hits give low values 1.03 | S. cerevisiae deletion strains, locus YLR330W, strain CHS5, hits give low values 1 | S. cerevisiae deletion strains, locus YLR342W, strain FKS1 (second series), hits give low values 0.983 | S. cerevisiae deletion strains, locus YLR342W, strain FKS1, hits give low values 1.01 | S. cerevisiae deletion strains, locus YLR357W, strain rsc2, hits give low values 1 | S. cerevisiae deletion strains, locus YLR370C, strain arc18, hits give low values 1.01 | S. cerevisiae deletion strains, locus YLR371W, strain rom2, hits give low values 0.99 | S. cerevisiae deletion strains, locus YLR384C, strain iki3, hits give low values 0.977 | S. cerevisiae deletion strains, locus YLR418C, strain cdc73, hits give low values 1.01 | S. cerevisiae deletion strains, locus YML016C, strain PPZ1, hits give low values 1.01 | S. cerevisiae deletion strains, locus YML032C, strain rad52, hits give low values 0.996 | S. cerevisiae deletion strains, locus YML120C, strain ndi1, hits give low values 0.99 | S. cerevisiae deletion strains, locus YML124C, strain tub3, hits give low values 1 | S. cerevisiae deletion strains, locus YMR058W, strain fet3, hits give low values 0.986 | S. cerevisiae deletion strains, locus YMR078C, strain ctf18, hits give low values 0.998 | S. cerevisiae deletion strains, locus YMR125W, strain sto1, hits give low values 0.954 | S. cerevisiae deletion strains, locus YMR129W, hits give low values 0.988 | S. cerevisiae deletion strains, locus YMR205C, strain PFK2, hits give low values 1.05 | S. cerevisiae deletion strains, locus YMR223W, strain ubp8, hits give low values 0.991 | S. cerevisiae deletion strains, locus YMR231W, strain pep5, hits give low values 0.997 | S. cerevisiae deletion strains, locus YMR263W, strain SAP30, hits give low values 1.03 | S. cerevisiae deletion strains, locus YMR307W, strain GAS1, hits give low values 0.943 and 0.968 | S. cerevisiae deletion strains, locus YNL067W, strain RPL9B, hits give low values 1.02 | S. cerevisiae deletion strains, locus YNL071W, strain lat1, hits give low values 0.993 | S. cerevisiae deletion strains, locus YNL128W, strain TEP1, hits give low values 0.995 | S. cerevisiae deletion strains, locus YNL175C, strain NOP13, hits give low values 1.01 | S. cerevisiae deletion strains, locus YNL183C, strain NPR1, hits give low values 0.899 | S. cerevisiae deletion strains, locus YNL197C, strain WHI3, hits give low values 1.01 | S. cerevisiae deletion strains, locus YNL209W, strain ssb2, hits give low values 0.994 | S. cerevisiae deletion strains, locus YNL224C, strain SQS1, hits give low values 1 | S. cerevisiae deletion strains, locus YNL233W, strain BNI4, hits give low values 1.02 | S. cerevisiae deletion strains, locus YNL248C, strain rpa49, hits give low values 0.957 | S. cerevisiae deletion strains, locus YNL250W, strain rad50, hits give low values 1 | S. cerevisiae deletion strains, locus YNL271C, strain bni1, hits give low values 0.993 | S. cerevisiae deletion strains, locus YNL298W, strain CLA4, hits give low values 1.01 | S. cerevisiae deletion strains, locus YNL307C, strain MCK1, hits give low values 0.99 | S. cerevisiae deletion strains, locus YNL322C, strain KRE1 (second series), hits give low values 1 | S. cerevisiae deletion strains, locus YNL322C, strain KRE1, hits give low values 1.01 and 1.02 | S. cerevisiae deletion strains, locus YNR049C, strain mso1, hits give low values 0.996 | S. cerevisiae deletion strains, locus YNR052C, strain pop2, hits give low values 0.981 | S. cerevisiae deletion strains, locus YOL006C, strain TOP1, hits give low values 1.07 | S. cerevisiae deletion strains, locus YOL012C, strain htz1 1.59 | S. cerevisiae deletion strains, locus YOL147C, strain pex11, hits give low values 1.01 | S. cerevisiae deletion strains, locus YOR001W, strain rrp6, hits give low values 0.969 | S. cerevisiae deletion strains, locus YOR061W, strain CKA2, hits give low values 1.01 | S. cerevisiae deletion strains, locus YOR069W, strain VPS5, hits give low values 1.01 | S. cerevisiae deletion strains, locus YOR070C, strain gyp1, hits give low values 0.997 | S. cerevisiae deletion strains, locus YOR080W, strain dia2, hits give low values 1 | S. cerevisiae deletion strains, locus YOR083W, strain WHI5 (second series), hits give low values 1.03 | S. cerevisiae deletion strains, locus YOR083W, strain WHI5, hits give low values 0.968 | S. cerevisiae deletion strains, locus YOR106W, strain vam3, hits give low values 0.977 | S. cerevisiae deletion strains, locus YOR136W, strain idh2, hits give low values 1 | S. cerevisiae deletion strains, locus YOR144C, strain elg1, hits give low values 1 | S. cerevisiae deletion strains, locus YOR184W, strain ser1, hits give low values 0.996 | S. cerevisiae deletion strains, locus YOR231W, strain MKK1, hits give low values 0.974 | S. cerevisiae deletion strains, locus YOR265W, strain rbl2, hits give low values 1 | S. cerevisiae deletion strains, locus YOR270C, strain vph1, hits give low values 0.997 | S. cerevisiae deletion strains, locus YOR290C, strain snf2, hits give low values 0.957 | S. cerevisiae deletion strains, locus YOR316C, strain cot1, hits give low values 0.994 | S. cerevisiae deletion strains, locus YPL051W, strain arl3, hits give low values 0.978 | S. cerevisiae deletion strains, locus YPL055C, strain LGE1, hits give low values 1.05 and 1.01 | S. cerevisiae deletion strains, locus YPL078C, strain atp4, hits give low values 0.963 | S. cerevisiae deletion strains, locus YPL106C, strain sse1, hits give low values 0.993 | S. cerevisiae deletion strains, locus YPL240C, strain hsp82, hits give low values 0.979 | S. cerevisiae deletion strains, locus YPL241C, strain CIN2, hits give low values 1.01 | S. cerevisiae deletion strains, locus YPL256C, strain CLN2, hits give low values 0.975 | S. cerevisiae deletion strains, locus YPR119W, strain clb2, hits give low values 0.997 | S. cerevisiae deletion strains, locus YPR141C, strain kar3, hits give low values 1 | S. cerevisiae deletion strains, locus YPR163C, strain tif3, hits give low values 1 | S. cerevisiae deletion strains, locus YPR167C, strain met16, hits give low values 0.991 | S. cerevisiae deletion strains, strain wtn01, hits give low values 1 | S. cerevisiae strains, strain wild type, hits give low values 1.01
